Data reported in PubChem BioAssay (NCATS).
“And” between values parts separate entries of the source, which are not always exact repeats. Equal entries are not always repeated. Results filed as inconclusive are left out. Entries that show only a call come without a potency. Unmarked numbers belong to inactive results. The source made the active and inactive calls. Unless noted, calls follow the shape of the dose curve; as a rule, active = well fitted curve in the direction sought with a large enough effect; inconclusive = small, poorly fitted or top-dose-only effect, or another doubt; inactive = no such curve, though single readings can be large; an effect the other way counts as inactive or inconclusive.

Key:
[1] = biological target: Cellular tumor antigen p53 (Homo sapiens) (UniProt P04637); assay: Primary qHTS for small molecule compounds that upregulate eGFP-tagged delta133p53alpha (in C-terminal) cells. (AID 2060324)
Summary of the method: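 Concentration-response screen: compounds titrated onto pre-induced NCI-H358 D133p53a-eGFP cells, incubated one day, fixed with 3.5% PFA. Per-cell GFP peak intensity was gated, then normalized against intraplate controls.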

[2] = biological target: Aldehyde dehydrogenase, mitochondrial (Homo sapiens) (UniProt P05091); assay: qHTS for Inhibitors of the Aldehyde Dehydrogenase Family (ALDH2) Validation screens (AID 2061302; active = well fitted inhibition curve with a large enough effect; title and protocol of this record describe different tests)
[3] = biological target: Retinaldehyde dehydrogenase 3 (Homo sapiens) (UniProt P47895); assay: qHTS for Inhibitors of the Aldehyde Dehydrogenase Family (ALDH1A3) Validation screen (AID 2061312); also: nearly all actives have a fitted effect of over 45% in size
[4] = biological target: Cellular tumor antigen p53 (Homo sapiens) (UniProt P04637); assay: Primary qHTS for small molecule compounds that upregulate eGFP-tagged delta133p53alpha (in N-terminal) cells. (AID 2060322); details: NCI-H358 eGFP-delta133p53alpha fluorescence, 24 h; activation: stronger effect = higher value; also: nearly all actives have a fitted effect of over 75% in size; also: potency is read from the fitted curve at half-maximal effect;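 as to activation: cells pre-induced with doxycycline then dosed without doxycycline; series mostly up to about 56 µM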
Summary of the method: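 NCI-H358 cells pre-induced 24 h with 10 ng/ml doxycycline for eGFP-delta133p53alpha, plated dox-free and exposed 24 h at 37C to titrated compounds. Fixed, Hoechst-stained; gated GFP peak intensity by laser scanning cytometry, normalized to DMSO (0%) and 57.5 uM 5-azacytidine (100%).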

[5] = BET inhibitor-based combinations targeting novel dependencies in MECOM-rearranged (r) AML: SET-2 cell line (AID 2202231); details: SET-2 AML cells viability, CellTiter-Glo luminescence, 48 h; viability: stronger effect = lower value, concentration not given here; also: nearly all actives have a fitted effect of over 35% in size; also: potency is read from the fitted curve at half-maximal effect
Summary of the method: (§1)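 A 48 hr incubation preceded viability reading by CellTiter-Glo, with 15 min room-temperature development. Dose series had 11 points; normalization used DMSO and empty wells; AUC was computed and mean-centered per line as Z-AUC.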

[6] = BET inhibitor-based combinations targeting novel dependencies in MECOM-rearranged (r) AML: OCI-AML3 cell line (AID 2202232); details: Potency: OCI-AML3 viability; also: nearly all actives have a fitted effect of over 35% in size; also: potency is read from the fitted curve at half-maximal effect
Summary of the method: as §1

[7] = BET inhibitor-based combinations targeting novel dependencies in MECOM-rearranged (r) AML: UCSD-AML1 cell line (AID 2202235); also: nearly all actives have a fitted effect of over 40% in size; also: potency is read from the fitted curve at half-maximal effect
Summary of the method: (§2)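 Each compound is tested in an 11-point concentration series against 500 seeded cells/well for 48 hr. The luminescent viability signal is normalized to DMSO and blank wells, then reduced to AUC and a cell-line-centred Z-AUC.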

[8] = BET inhibitor-based combinations targeting novel dependencies in MECOM-rearranged (r) AML: AML-194 cell line (AID 2202237; also: nearly all actives have a fitted effect of over 40% in size; also: potency is read from the fitted curve at half-maximal effect)
Summary of the method: as §1

[9] = BET inhibitor-based combinations targeting novel dependencies in MECOM-rearranged (r) AML: MV-4-11 cell line (AID 2202233); also: nearly all actives have a fitted effect of over 45% in size; also: potency is read from the fitted curve at half-maximal effect
Summary of the method: as §2

[10] = BET inhibitor-based combinations targeting novel dependencies in MECOM-rearranged (r) AML: HNT-34 cell line (AID 2202234); also: nearly all actives have a fitted effect of over 35% in size; also: potency is read from the fitted curve at half-maximal effect
Summary of the method: as §2

[11] = BET inhibitor-based combinations targeting novel dependencies in MECOM-rearranged (r) AML: AML-191 cell line (AID 2202236; also: nearly all actives have a fitted effect of over 35% in size; also: potency is read from the fitted curve at half-maximal effect)
Summary of the method: as §1

[12] = biological target: Aldehyde dehydrogenase, mitochondrial (Homo sapiens) (UniProt P05091); assay: qHTS for Inhibitors of the Aldehyde Dehydrogenase Family (ALDH2) Primary screen (AID 2061308); also: nearly all actives have a fitted effect of over 55% in size
[13] = biological target: Retinaldehyde dehydrogenase 3 (Homo sapiens) (UniProt P47895); assay: qHTS for Inhibitors of the Aldehyde Dehydrogenase Family (ALDH1A3) Primary screen (AID 2061315)

Chain of Cellular tumor antigen p53 (Homo sapiens) (P04637 whole entry, looked up): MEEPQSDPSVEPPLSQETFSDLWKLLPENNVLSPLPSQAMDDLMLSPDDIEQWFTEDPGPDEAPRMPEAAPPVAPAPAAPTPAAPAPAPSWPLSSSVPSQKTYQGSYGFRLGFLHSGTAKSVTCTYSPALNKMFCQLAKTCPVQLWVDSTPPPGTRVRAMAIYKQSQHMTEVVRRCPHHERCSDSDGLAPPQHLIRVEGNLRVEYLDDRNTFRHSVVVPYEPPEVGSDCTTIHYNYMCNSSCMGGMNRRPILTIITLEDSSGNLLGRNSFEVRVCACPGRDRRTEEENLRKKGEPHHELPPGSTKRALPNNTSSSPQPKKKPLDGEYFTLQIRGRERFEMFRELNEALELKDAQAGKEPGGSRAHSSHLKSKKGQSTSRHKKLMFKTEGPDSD

For `C[C@H](Cc1ccc2c(c1)OC(C(=O)O)(C(=O)O)O2)NC[C@H](O)c1cccc(Cl)c1`, the Potency [1] was “inactive”, the Potency [2] was “inactive” and the Potency [3] was “inactive”.
In the case of `COC1(CS(=O)c2ccccc2)CCN(CCc2c[nH]c3ccc(F)cc23)CC1` (stereo not drawn), the activation [4] is reported as -25%, the viability [5] is reported as 110% and the Potency [6] is reported as 14.8 µM (active). The Potency [7] was “inactive” and the Potency [8] was “inactive”.
For `CCN1C[C@]2(OC(=O)c3ccccc3NC(C)=O)CC[C@H](OC)[C@@]34[C@H]5CC6[C@@H](OC)C[C@](O)(C(C[C@@H]23)[C@@H]14)[C@@]5(O)[C@@H]6OC`, the activation [4] was 24.6%, the Potency [6] was “inactive” and the Potency [9] was “inactive”. The Potency [10] was “inactive”, the Potency [7] was “inactive” and the Potency [11] was “inactive”. For the same molecule, the Potency [8] was “inactive”.
In the case of `CC(NC(C)(C)C)C(=O)c1cccc(Cl)c1` (stereo not drawn), the Potency [1] is reported as “inactive”, the Potency [2] is reported as “inactive” and the Potency [12] is reported as “inactive”. The Potency [3] was “inactive”, the Potency [13] was “inactive” and the Potency [6] was “inactive”. The Potency [9] was “inactive”, the Potency [11] was “inactive” and the Potency [8] was “inactive”.
For `c1ccc2c(CN3CCNCC3)cccc2c1`, the activation [4] was 12.1%, the Potency [9] was “inactive” and the Potency [7] was “inactive”. The Potency [11] was “inactive” and the Potency [8] was “inactive”.
With `C#CC1(O)CCC2C3CCC4=CC(=O)CCC4(C)C3CCC21C` (stereo not drawn) the activation [4] was 2.51%, the Potency [10] was “inactive” and the Potency [11] was “inactive”. For the same molecule, the Potency [8] was “inactive”.
With `CN[C@@H]1Cc2cccc3[nH]c(=O)n(c23)C1` the activation [4] was 31.7%, the viability [5] was 120% and the Potency [6] was “inactive”. The Potency [9] was “inactive”, the Potency [7] was “inactive” and the Potency [11] was “inactive”. For the same molecule, the Potency [8] was “inactive”.
In the case of `Cc1ncc(OC[C@@]2(c3cccc(F)c3)C[C@H]2C(=O)Nc2ccc(F)cn2)c(C)n1`, the activation [4] is reported as -13.1%, the viability [5] is reported as 92.7% and the Potency [6] is reported as “inactive”. The Potency [10] was “inactive”, the Potency [11] was “inactive” and the Potency [8] was “inactive”.
For `C[C@]12Cc3cn[nH]c3C[C@@H]1CC[C@@H]1[C@@H]2CC[C@@]2(C)[C@H]1CC[C@]2(C)O`, the activation [4] was -21.8%, the Potency [9] was 0.742 µM (active) and the Potency [7] was “inactive”. The Potency [11] was “inactive”.
In the case of `C[C@@H]1CC[C@H]2[C@@H](C)C(=O)O[C@@H]3O[C@@]4(C)CC[C@@H]1[C@]32OO4`, the activation [4] is reported as 0%, the viability [5] is reported as 93.5% and the Potency [10] is reported as 14.8 µM (active). For the same molecule, the Potency [7] was “inactive”, the Potency [11] was 5.25 µM (active) and the Potency [8] was “inactive”.
For `O=S(=O)(F)Cc1ccccc1`, the activation [4] was 5.78% and the Potency [7] was “inactive”.
With `COc1ccc(C(=O)c2c(C)n(CCN3CCOCC3)c3cc(I)ccc23)cc1` the activation [4] was 27.2%, the Potency [5] was 13.2 µM (active) and the Potency [6] was 9.34 µM (active). The Potency [7] was “inactive”, the Potency [11] was 6.61 µM (active) and the Potency [8] was 9.34 µM (active).
With `C[C@](O)(COc1ccc(C#N)cc1)C(=O)Nc1ccc(C#N)c(C(F)(F)F)c1` the activation [4] was -20%, the Potency [9] was “inactive” and the Potency [8] was “inactive”.
For `CN1CCC(c2c[nH]c3ccc(O)cc23)CC1`, the Potency [1] was “inactive” and the Potency [2] was “inactive”.
For `NC(=O)c1ccc(OCC(O)CN2CC=C(c3ccc(F)cc3)CC2)cc1` (stereo not drawn), the Potency [1] was “inactive” and the Potency [2] was “inactive”.
In the case of `N[C@@H](Cc1ccc(N(CCCl)CCCl)cc1)C(=O)O`, the activation [4] is reported as 29.4%, the Potency [5] is reported as 4.68 µM (active) and the Potency [7] is reported as 2.95 µM (active). For the same molecule, the Potency [8] was 2.95 µM (active).
In the case of `CC(C)(O)C(=O)Nc1ccc([N+](=O)[O-])c(C(F)(F)F)c1`, the activation [4] is reported as -14.4%, the Potency [5] is reported as 23.5 µM (active) and the Potency [9] is reported as 16.6 µM (active). The Potency [7] was “inactive”.
For `CC1=C(O)C(=O)C=C2C1=CC=C1[C@@]2(C)CC[C@@]2(C)[C@@H]3C[C@](C)(C(=O)O)CC[C@]3(C)CC[C@]12C`, the Potency [4] was 17.2 µM (active), the Potency [5] was 0.934 µM (active) and the Potency [10] was 0.934 µM (active). For the same molecule, the Potency [7] was 1.05 µM (active), the Potency [11] was 0.934 µM (active) and the Potency [8] was 1.18 µM (active).
In the case of `Fc1ccc(C(OCCN2CCN(CCCc3ccccc3)CC2)c2ccc(F)cc2)cc1`, the activation [4] is reported as 0.57% and -55.2%, the Potency [5] is reported as 23.5 µM (active) and the Potency [9] is reported as 10.5 µM (active). The Potency [7] was 26.3 µM (active), the Potency [11] was 18.6 µM (active) and the Potency [8] was 23.5 µM (active).
For `O=C1CC[C@@]2(O)[C@H]3Cc4ccc(O)c5c4[C@@]2(CCN3CC2CC2)[C@H]1O5`, the activation [4] was -5.99% and 2.51%, the Potency [6] was “inactive” and the Potency [10] was “inactive”. The Potency [7] was “inactive”, the Potency [11] was “inactive” and the Potency [8] was “inactive”.
With `CN(C)CCN(C)CCc1ccc(Cl)c(Cl)c1` the activation [4] was 12%, the viability [5] was 103% and the Potency [6] was “inactive”. The Potency [10] was “inactive”, the Potency [7] was “inactive” and the Potency [11] was “inactive”. For the same molecule, the Potency [8] was “inactive”.
In the case of `CCOC(=O)c1c(C(C#N)=CN)c2ccc(Cl)c(Cl)c2n1C`, the activation [4] is reported as -1.37%, the viability [5] is reported as 114% and the Potency [7] is reported as “inactive”. For the same molecule, the Potency [8] was “inactive”.
With `C=C1C[C@@H]2[C@H](CC[C@]3(C)C(=O)CC[C@@H]23)[C@@]2(C)C=CC(=O)C=C12` the activation [4] was -17.6%, the Potency [9] was 18.6 µM (active) and the Potency [7] was “inactive”.
In the case of `C[C@@H]1C[C@@H]([C@H](O)CC2CC(=O)NC(=O)C2)C(=O)[C@@H](C)C1`, the Potency [4] is reported as 4.37 µM (active) and 968 nM (active), the Potency [9] is reported as 0.525 µM (active) and the Potency [7] is reported as 0.263 µM (active). The Potency [11] was 0.742 µM (active) and the Potency [8] was 0.833 µM (active).
With `Cn1cnc(CCN)c1` the Potency [1] was “inactive”.
In the case of `CC(C)(C)c1cc(C=C(C#N)C#N)cc(Br)c1O`, the activation [4] is reported as 19.6%, the Potency [6] is reported as 23.5 µM (active) and the Potency [9] is reported as 18.6 µM (active). For the same molecule, the Potency [10] was 16.6 µM (active), the Potency [7] was 33.2 µM (active) and the Potency [11] was 18.6 µM (active).
